Test results from PubChem BioAssay AID1508642 (National Center for Advancing Translational Sciences (NCATS), 2021).
Screen size: about 43,000 compounds; about 200 (0.47%) were called active. Not shown: some 12% with an inconclusive outcome. The sample as a whole holds a higher share of actives than the screen did. Values without a mark were called inactive. Calls follow the shape of the dose curve; as a rule, active = well fitted cell-killing curve with a large enough effect; inconclusive = small, poorly fitted or top-dose-only effect, or effect the other way; inactive = flat fitted curve, though single readings scatter.

Assay: Cell viability qHTS assay in S16 Pmp22-F2sN cells; also: nearly all actives have a fitted effect of over 65% in size
Conditions: S16 Pmp22-F2sN Schwann cells (luciferase reporters placed in the Pmp22 gene) viability, CellTiter-Glo, 24 h; series mostly up to 57.5 µM; activity change, negative = cytotoxicity: at the top concentration
Description: Assay Provider: Jim Inglese Ph.D. National Center for Advancing Translational Science, National Institutes of Health, Rockville, MD CMT is a heterogeneous group of neurological disorders that affect approximately 1 in 2,500 people. In particular, the most common form of CMT, CMT1A is genetically linked to the duplication of the PMP22 gene which leads to Schwann cell overexpression, thus manifesting itself as a typical case of dose-sensitive diseases. To identify small molecule compounds that can mediate the expression of PMP22 we developed a phenotypic assay screening strategy by utilizing genome editing techniques to construct Schwann cell lines containing novel reporter technology to monitor the transcriptional or translational regulation of PMP22. For high sensitivity we use a bioluminescent reporter system embedded in the 3' UTR of the PMP22 gene (S16(c9) Pmp22-F2sN) to identify compounds that inhibit gene expression. […] We can further discriminate the effect of all transcriptionally active molecules on PMP22 translation or stability with an assay that incorporates a short NLuc peptide (HiBiT) at the C-terminus of expressed PMP22 (S16(f8) PMP22-HiBiT) allowing alpha complementation and luminescence detection of membrane-associated PMP22 protein. These assays were screened against the NCATS Sytravon Library Collection. Miniaturization of these assays to 1536-well plate format for quantitative high throughput screening (qHTS) yielded rich data sets immediately from the qHTS assay (S16(c9) Pmp22-F2sN), when compared with data from a cell viability assay (Cell TiterGlo) to identify compounds that decreased the output signals through cellular toxicity to streamline the selection process of actives for subsequent characterization using the HiBiT assay (S16(f8) PMP22-HiBiT).
Cell viability assay in S16 Pmp22-F2sN cells PROTOCOL TABLE (format as described by Inglese J, Shamu CE and Guy RK. 2007) SEQUENCE No. (e.g., 1, 2, 3, etc.); […] (e.g., Cells, Incubation, Reagent, etc.); VALUE and DESCRIPTION. 1. Cells. Add 500-1,000 cells in 4 uL in growth media (DMEM High Glucose, No Phenol Red media + 10% heat-inactivated FBS + 1% Pen/Strep supplemented media) per well into Greiner 1536-well white/solid bottom high base, TC-treated plates. 2. Compounds. Library compounds and controls added at 23nL per well, transferred by Pin Tool. 3. Incubation. Incubate plates at 37C, 5% CO2, 95% RH for 24 h. 4. Reagent. Add 3uL CellTiter-Glo per well of Greiner 1536-well plates. 5. Incubation. Incubate plates at room temperature for 15 min., protect from light. 6. Detector. FLuc luminescence measured using CCD-based camera (Viewlux). NOTES (numbers refer to Sequence numbers above; values are from representative experiments) 6. Luminescence Read: Clear filter; Exposure = 1 sec, Gain = High, Speed = Slow, Binning = 2X REFERENCES: 1. Inglese J, Shamu CE and Guy RK, Reporting data from high throughput screening of small molecule libraries, Nature Chemical Biology, 2007, 3(8): 438-441. doi.org/10.1038/nchembio0807-438 2. Yasgar A, Shinn P, Jadhav A, Auld DS, Michael S, Zheng W, Austin CP, Inglese J and Simeonov A, Compound Management for Quantitative High-Throughput Screening. J. Assoc. Lab. Auto., 2008, 13: 79-89. doi: 10.1016/j.jala.2007.12.004
% is scaled to controls: 0 for no effect and ±100 for the full control effect; potency is read from the fitted curve at half-maximal effect.

Row | SMILES | activity change, negative = cytotoxicity [%] | Potency
1 | COc1ccccc1C(=O)Nc1c(C(=O)Nc2ccc(C)cc2)oc2ccccc12 | 8.02 | –
2 | CCCCN(CCCNC(=O)c1cc(Nc2ccccc2OC)nc2ccccc12)c1ccccc1 | 9.74 | –
3 | CCOc1ccc(N(Cc2ccccc2)C(=O)c2nc(S(C)(=O)=O)ncc2Cl)cc1 | – | 3.55 µM (active)
4 | Cc1cccc2c1-c1sc(C(=O)Nc3ccc(F)cc3F)cc1CO2 | 4.55 | –
5 | CCCCS(=O)(=O)c1oc(-c2cccs2)nc1S(=O)(=O)c1ccccc1 | – | 2.51 µM (active)
6 | Cc1ccc(O)c(NC(=O)CCS(=O)(=O)c2nc(-c3ccc4c(c3)OCO4)cc(C(F)(F)F)n2)c1 | 0.975 | –
7 | Cc1ccc2c(=O)c(C(=O)c3ccc(Cl)cc3)cn(CC(=O)NC3CCCCC3)c2n1 | -1.4 | –
8 | O=C(NCCc1ccccc1)c1cnc2sc(N3CCCC3)nn2c1=O | 13.1 | –
9 | Cc1ccc(C)c(NC(=O)CSC2=Nc3ccccc3N=C(c3ccc(F)cc3)C2)c1 | -2.61 | –
10 | Cc1cc2nc(-c3ccc(NC(=O)c4cc5ccccc5o4)cc3)oc2cc1C | -0.614 | –
11 | CN(C)c1ccc(C(CNS(=O)(=O)c2cc(F)ccc2F)N2CCOCC2)cc1 (stereo unspecified) | -4.79 | –
12 | COCCNC(=O)CSc1c(C)cnc2c1c(=O)n(C)c(=O)n2C | 2.19 | –
13 | CCC(CC)C(=O)N1CCc2cc(OC)c(OC)cc2C1COc1ccc(F)cc1 (stereo unspecified) | 0.184 | –
14 | CC(=O)c1ccc(NC(=O)CCc2nc(-c3ccc(C)cc3)no2)cc1 | -13.9 | –
15 | Cc1ccc(-c2nnc(Nc3ccc(OCC(N)=O)cc3)c3ccccc23)cc1S(=O)(=O)NCC1CCCO1 (stereo unspecified) | -1.93 | –
16 | Cc1ccc(NC(=O)Cn2nnc3sc4c(c3c2=O)CCC(C)C4)cc1 (stereo unspecified) | 10.1 | –
17 | Cc1cccc(-n2ncc(C(=O)N3CCc4ccccc4C3)c2C2CCN(C(=O)OC(C)(C)C)CC2)c1 | -9.84 | –
18 | COCCNS(=O)(=O)c1cc(-c2nn3c(C)nnc3c3ccccc23)ccc1C | 1.72 | –
19 | CC(C)S(=O)(=O)c1oc(-c2ccc(F)cc2)nc1S(=O)(=O)c1ccc(F)cc1 | – | 3.16 µM (active)
20 | Cc1ccc2nc(COc3ccccc3NC(=O)Nc3ccc(F)c(Cl)c3)cc(=O)n2c1 | -13.1 | –
21 | Cc1c(C)n(Cc2ccc(Cl)cc2)c2ccc(C(=O)NCCc3ccc(S(N)(=O)=O)cc3)cc12 | -7.69 | –
22 | CC(C)Cn1c(-c2ccc(S(=O)(=O)N3CCOCC3)cc2)csc1=Nc1cc(Cl)ccc1Cl | 1.99 | –
23 | Cc1ccc(N(CC(=O)NCc2ccc(Cl)cc2)S(=O)(=O)N(C)C)cc1 | 13.9 | –

Row | SMILES | activity change, negative = cytotoxicity [%] | Potency
24 | COc1cc(C(=O)NCC(c2ccc(Cl)cc2)N2CCOCC2)cc(OC)c1OC (stereo unspecified) | 0.597 | –
25 | CCc1c(C)sc(NC(=O)C2c3ccccc3Oc3ccccc32)c1C(=O)OC(C)C | 0.223 | –
26 | CCc1nc2cccnc2n1-c1ccc(CC(=O)Nc2c(C)cccc2C)cc1 | -4.84 | –
27 | CCN(CC)S(=O)(=O)c1ccc2c(c1)nc(CN(C)C(=O)Nc1ccc(Cl)cc1)n2C | -1.34 | –
28 | Cc1ccccc1NC(=O)c1cc2c([nH]c1=O)CC(C)(C)CC2=O | 10.8 | –
29 | CCN1CCN(c2ncc3c(n2)CC(c2ccccc2O)CC3=O)CC1 (stereo unspecified) | 1.55 | –
30 | COc1ccc(CCC(=O)NCc2ccc3c(c2)CCN3C(=O)c2ccc(F)cc2)cc1 | -1.18 | –
31 | COc1ccc(NC(=O)Cn2c(=O)cc(C)c3c(C)nn(-c4cccc(Cl)c4C)c32)cc1OC | -0.142 | –
32 | CC(C)(C)c1ccc(S(=O)(=O)N2CCN(C(=O)c3cc(-c4ccc(Br)cc4)n[nH]3)CC2)cc1 | 2.31 | –
33 | O=C(Nc1ccc(Br)cc1)c1cc2nc(-c3ccccc3)cc(-c3ccccc3)n2n1 | 5.96 | –
34 | CCN(Cc1ccccc1)S(=O)(=O)c1ccc2c(c1)CCCN2C(C)=O | -7.49 | –
35 | Cc1ccsc1CN(C(=O)c1oc2ccc(Br)cc2c1C)C1CCS(=O)(=O)C1 (stereo unspecified) | -28.5 | –
36 | Cc1cccc(OCC(=O)N(Cc2ccc(C(C)C)cc2)Cc2ccco2)c1C | -22 | –
37 | O=C(CCn1c(=O)c2ccccc2n(Cc2ccc(Cl)cc2)c1=O)NCc1ccc2c(c1)OCO2 | 16.4 | –
38 | COC(=O)c1ccc(NC(=O)c2cc(S(=O)(=O)N3CCC(C)CC3)cn2C)cc1 | -14.5 | –
39 | COc1ccc(C2=CC(c3ccccc3Cl)n3nc(-c4ccc(Cl)cc4)nc3N2)cc1 (stereo unspecified) | -1.8 | –
40 | COC(=O)c1c(NC(=O)C(C)Oc2ccc(Cl)c(C)c2)sc(C)c1C (stereo unspecified) | 0.0514 | –
41 | O=C(NC1CC(=O)N(c2ccc(F)cc2)C1)C1CCCCC1 (stereo unspecified) | 5.27 | –
42 | COc1ccc(C2c3c(oc4ccccc4c3=O)C(=O)N2Cc2ccc3c(c2)OCO3)cc1 (stereo unspecified) | -4.77 | –
43 | CC(C)Oc1ccc(CNC(=O)C2CCN(c3nc4ccccc4n(C)c3=O)CC2)cc1 | 8.64 | –
44 | CC(=O)N1CCCc2cc(S(=O)(=O)N3CCCC(C(=O)N4CCN(c5cccc(Cl)c5)CC4)C3)ccc21 (stereo unspecified) | – | 25.1 µM (active)
45 | CCS(=O)(=O)N1CCc2cc(C(=O)N3CCN(c4ccccc4OC)CC3)ccc21 | -23.9 | –
46 | Cc1cccc(N2CCN(C(=O)c3cnc(N4CCCC4)nc3C)CC2)c1C | -0.0488 | –
